Data on 40 molecules can be found in PubChem BioAssay (EPA / NIEHS).

Calls of active or inactive are those of the source. How the source made its calls: active means hit-call score of the fitted dose curve at least 0.9, where 1 is the maximum; inactive means score below 0.9.

Read-out in this assay: DNA damage-inducible transcript 3 (DDIT3), DDIT3 (gene 1649)
The assay is described as follows: LTEA_HepaRG_DDIT3: Life Technologies and Expression Analysis (LTEA) Assay for DNA damage-inducible transcript 3 (DDIT3) using HepaRG (AID 2283488). The conditions noted are these: mRNA level, 48 h; actives raise or lower the signal. How it is done:
LTEA_HepaRG is a cell based, multiplexed-readout assay that uses HepaRG, a human liver cell line, with measurements taken at 48 hours after chemical dosing on a 96-well plate.LTEA_HepaRG_DDIT3 is one of 102 assay component(s) measured in the LTEA HepaRG cell culture assay. It is a marker of Oxidative Stress.Data from the assay component LTEA_HepaRG_DDIT3 was analyzed into 1 endpoint. This assay endpoint, LTEA_HepaRG_DDIT3, was analyzed with bidirectional fitting relative to DMSO as the negative control and baseline of activity. Using a type of inducible reporter, measures of mRNA induction for gain or loss-of-signal activity can be used to understand regulation of transcription factor activity. To generalize the intended target to other relatable targets, this assay endpoint is annotated to the dna binding intended target family, where the subfamily is basic leucine zipper.
A total of 1060 chemcials from the ToxCast library were tested in eight-point concentration-response experiments. Cell culture and cytotoxicity assays were conducted at Thermo Fisher Scientific's Custom Services facility (Madison, WI). A single lot of human HepaRG cells (Thermo Fisher Scientific, Frederick, MD) was used for the cell culture experiments. 96-well format collagen type I coated plates of human HepaRG cells were prepared using established methods. Briefly, cryopreserved HepaRG cells were thawed, plated at a density of approximately 100,000 cells/well in HepaRG Thaw, Plate, and General Purpose media (HPRG770, Thermo Fisher Scientific), and incubated for 48 hours. 0.5% DMSO was selected as vehicle control to balance the requisite need of DMSO in HepaRG cultures to maintain differentiation (for example, baseline metabolism, proportions of hepatocytes vs. cholangiocytes), while enabling further hepatic receptor pathway activation (for example, PXR and CAR) in response to chemical exposure. 48 hours after plating, the culture medium was replaced with HepaRG Serum-Free Incudtion Media. Cells were exposed to each test chemical in duplicate and maintained in CO2 incubators for another 48 hours. Chemical plates were thawed to room temperature and 200x concentrations of treatment groups were prepared. 8-point conentration-reponse curves were made with the highest exposure at 100 uM, followed by half-log dilutions, all in 0.5% DMSO. Each test plate contained variouse controls, induction positive controls (1mM phenobarbital), cytotoxicity positive controls ([…] aflatoxin B1), vehicle controls (0.5% DMSO), and total lysis controls (0.5% DMSO). Cell morphology images were taken using an Essen IncuCyte FLR automated microscope, with six 96-well plates imaged in about 24 minutes. Images were captured and exported and JPEG files. Spent culture media was transfered to black-well plates for the LDH assay, and remaining media was sorted at -80 C for later use. Cells were treated with RLT buffer and frozen until shipped for gene expression analysis. Total RNA was isolated from the cell suspension in 75 uL of Buffer RLT (Qiagen, Germantown, MD 20874) by Quintiles/Expression Analysis (Durham, NC) using a custom isolation procedure. Total RNA from each plate well was transferred to a preamplification plate. Fluidigm's 96.96 Dynamic ArrayTM (Fluidigm, Amsterdam, the Netherlands) technology was used for gene expression analyses by quantitative reverse transcription polymerase chain reaction (qRT-PCR, performed by Quintiles/Expression Analysis, Durham, NC)89. Standard TaqManTM Assays (Applied Biosystems/ThermoFisher Scientific, Foster City, CA) were used to assess the expression of 93 genes selected based on their selectivity and sensitivity to important hepatic receptors known to be modulated by environmental chemicals; importance in human hepatocyte functionality; and hepatotoxicity. […]
In the case of `CC(C)(C)OOC(C)(C)C`, the molecule was classed as inactive.

For `O=P(Oc1ccccc1)(Oc1ccccc1)Oc1ccccc1`, the AC50 was 75.4 µM (active).

Turning to `CCOS(=O)(=O)OCC`, the call was inactive.

On to `CC(C)(C)c1ccc(O)cc1`, for which the call was inactive.

With `CCNc1nc(Cl)nc(NC(C)(C)C)n1`, the molecule was called inactive.

For the molecule `CCOP(=S)(OCC)SCSCC`, the result was inactive.

With `[N-]=[N+]=[N-]`, the AC50 is 76.4 µM (active).

Consider `Cc1ccc([N+](=O)[O-])cc1C`, for which the call was inactive.

With `O=C(O)C(Cl)Cl`, the molecule was called inactive.

As to `CC(Cl)(Cl)C(=O)O`, the result was inactive.

Take `Cc1ccc(O)cc1C`: the molecule was classed as inactive.

With `CCN(CC)c1ccccc1`, the molecule was classed as inactive.

Turning to `c1ccc(OP(Oc2ccccc2)Oc2ccccc2)cc1`, the result was inactive.

`COCCOCCO`: the outcome was inactive.

For `Nc1cc2c3c(c1)C(c1ccccc1)=N[C@@H](NC(=O)c1cccnc1)C(=O)N3CC2`, the molecule was classed as inactive.

As for `CCOc1ccc(C(C)(C)COCc2cccc(Oc3ccccc3)c2)cc1`, the outcome was inactive.

On to `Cc1cccc(N)c1`, for which the molecule was called inactive.

Consider `CSC(C)(C)C=NO`, for which the call was inactive.

As to `CCC1(c2ccccc2)C(=O)N=C(O)NC1=O` (stereo not given), the molecule was called inactive.

`CCC(C)(C)c1ccc(O)cc1`: the result was inactive.

With `Nc1ccc2ccccc2c1`, the call was inactive.

Take `CCCCN(CCCC)SN(C)C(=O)Oc1cccc2c1OC(C)(C)C2`: the result was inactive.

With `CCCCc1ccccc1`, the molecule was classed as inactive.

`c1cc2c3c(cccc3c1)CC2`: the molecule was called inactive.

As for `O=[N+]([O-])c1ccccc1`, the molecule was called inactive.

`ClC(Cl)c1ccccc1`: the outcome was inactive.

Turning to `c1ccc2c(c1)Nc1ccccc1S2`, the result was inactive.

For the molecule `CCCCN(CCCC)N=O`, the outcome was inactive.

For `O=[N+]([O-])c1ccc(Cl)c(Cl)c1`, the call was inactive.

Take `CCOC(=O)c1ccccc1C(=O)OCC`: the molecule was classed as inactive.

Regarding `CCCN(CCC)c1c([N+](=O)[O-])cc(C(C)C)cc1[N+](=O)[O-]`, the molecule was called inactive.

With `Cc1ccc(N)cc1N`, the outcome was inactive.

Regarding `c1nc[nH]n1`, the call was inactive.

For the molecule `ClC(Cl)(Cl)c1ccccc1`, the outcome was inactive.

For the molecule `OCC1CO1` (stereo not given), the call was inactive.

Turning to `CCOP(=S)(Oc1ccc([N+](=O)[O-])cc1)c1ccccc1` (stereo not given), the outcome was inactive.

Turning to `O=C(O)C1C(C(=O)O)C2(Cl)C(Cl)=C(Cl)C1(Cl)C2(Cl)Cl` (stereo not given), the molecule was called inactive.

Turning to `CCCCCCCc1ccc(O)cc1`, the call was inactive.

As for `CN(C)C(=O)Cl`, the molecule was classed as inactive.

Take `O=P1(N(CCCl)CCCl)NCCCO1` (stereo not given): the molecule was classed as inactive.

What is called AC50 is the concentration at which the activity in the assay is half-maximal.
